The list is not random: actives were taken first. Their share in the collection is about 6.4%.
RORgamma inh – inhibitors of mouse ROR gamma transcriptional activity. P51450. Drosophila S2 Gal4-RORgamma UAS-luciferase reporter, 20 h. Potency, µM (top dose mostly 53.6 µM), actives largely listed as inhibitors. actives 5.4% (n = 310,000). AID 2551; also: nearly all actives have a fitted effect of over 60% in size
Target sequence (P51450 whole entry, looked up, the tested form may be a part): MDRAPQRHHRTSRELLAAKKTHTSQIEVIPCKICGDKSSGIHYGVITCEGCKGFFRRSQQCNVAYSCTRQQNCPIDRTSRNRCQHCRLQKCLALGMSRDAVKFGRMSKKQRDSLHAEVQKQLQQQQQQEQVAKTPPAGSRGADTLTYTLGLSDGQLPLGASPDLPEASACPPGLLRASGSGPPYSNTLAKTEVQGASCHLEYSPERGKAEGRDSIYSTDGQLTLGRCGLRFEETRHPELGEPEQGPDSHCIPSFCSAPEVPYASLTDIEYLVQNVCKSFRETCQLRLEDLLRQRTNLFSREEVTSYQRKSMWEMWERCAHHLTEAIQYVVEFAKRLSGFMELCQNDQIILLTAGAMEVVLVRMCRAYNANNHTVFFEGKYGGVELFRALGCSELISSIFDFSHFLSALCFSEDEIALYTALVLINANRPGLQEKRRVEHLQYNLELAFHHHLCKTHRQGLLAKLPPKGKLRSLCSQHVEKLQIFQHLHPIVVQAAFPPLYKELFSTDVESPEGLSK
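Schneider cells (Drosophila), stable Gal4 DBD–ROR gamma + UAS-luc; 1 hr cmpd preincubation; Cu2+ induction 700 uM final; 20 hr ambient; luminescence.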
VP16 counter – counter-screen for ROR gamma inhibitors: Gal4-VP16 reporter; Drosophila S2 Gal4-VP16 UAS-luciferase, luminescence, 20 h; Potency, µM (top dose mostly 53.6 µM), usual class: inhibitors; actives 3.5% (n = 310,000); AID 2546;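 also: Gal4-VP16 expression switched on by copper sulfate through the metallothionein promoter; nearly all actives have a fitted effect of over 50% in size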
KinaseGlo FLuc – counter-screen: inhibitors of Kinase-Glo firefly luciferase; Q27757; Kinase-Glo luciferase, ATP luminescence, 8 min; Potency, µM (highest dose often 38.3 µM), actives largely listed as inhibitors; actives 0.28% (n = 200,000); AID 1379; also: nearly all actives have a fitted effect of over 60% in size
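Inhibition of Kinase-Glo luciferase light generation was assessed at 10 uM ATP in pH 7.2 imidazole buffer, with luminescence measured after eight minutes at ambient temperature.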
Numbers stand for hits; n = inactive; u = inconclusive; x = not tested or not shown; [ ] = dose if it differs, or a comment. Calls follow the shape of the dose curve; as a rule, active = well fitted curve in the direction sought with a large enough effect; inconclusive = small, poorly fitted or top-dose-only effect, or another doubt; inactive = no such curve, though single readings can be large; an effect the other way counts as inactive or inconclusive.

SMILES	RORgamma inh	VP16 counter	KinaseGlo FLuc
CC(/C=N/n1c(-c2ccco2)n[nH]c1=S)=C\c1ccccc1	u	n	n
CSCC[C@H](N)C(=O)N[C@@H](C)C(=O)NCC(=O)N[C@@H](CCCN=C(N)N)C(=O)N[C@@H](CO)C(=O)NCC(=O)N[C@@H](CC(=O)O)C(=O)N[C@@H](CO)C(=O)N[C@@H](CC(=O)O)C(=O)N[C@@H](CCC(=O)O)C(=O)N[C@@H](CC(=O)O)C(=O)N[C@@H](CC(C)C)C(=O)N[C@@H](CC(C)C)C(=O)N[C@@H](CCCCN)C(=O)N[C@@H](C)C(=O)N[C@H](C(=O)O)C(C)C	n	n	x
CC(=O)c1cc(C(=O)Nc2ccc(C(=O)O)cc2)oc1C	n	n	n
Cc1ccc(S(=O)(=O)N(CC(=O)NCC2CCCO2)Cc2ccc(F)cc2)cc1 (stereo unspecified)	n	n	x
COc1ccc(-c2cnnc(N/N=C/c3c(C)nn(-c4ccccc4)c3Cl)n2)cc1	n	n	n
CN(C)C1CCN(C(=O)c2cccc(OC3CCN(S(=O)(=O)N(C)C)CC3)c2)C1 (stereo unspecified)	n	n	x
COc1ccc(/C=C(\C#N)C(=O)OCC(=O)Nc2ccc(-c3nc4ccc(C)cc4s3)cc2)cc1	0.5µM	2µM	n
O=C(O)CNC(=S)N(Cc1ccccc1)Cc1ccccc1F	n	n	n
CC(=O)/C(=N/Nc1ccccc1)Sc1nnc(C(O)c2ccccc2)n1-c1ccccc1 (stereo unspecified)	n	n	n
O=C1C(Nc2ccccc2)=C/C(=N/S(=O)(=O)c2cccs2)c2ccccc21	4.5µM	5µM	u
CCOc1ccc(S(=O)(=O)NC(C)C(=O)NCc2cccnc2)cc1 (stereo unspecified)	n	n	x
COc1ccc(CNCCC(c2ccc(OC(C)C)cc2)C(C)C)cc1OC (stereo unspecified)	n	n	n
O=C(O)c1ccc2c(c1)C(=O)N([C@@H](C(=O)O)C(c1ccccc1)c1ccccc1)C2=O	n	n	x
CC1(c2ccc3ccccc3c2)NC(=O)N(CC(=O)NCc2cccs2)C1=O (stereo unspecified)	u	n	n
CCOC(=O)N1CCN(C(=O)c2cc3cc(Cl)ccc3[nH]2)CC1	n	n	x
Cc1cccnc1NC(=O)c1sc2ccccc2c1Cl	8.9µM	8.9µM	x
O=C(NCc1n[nH]c(=S)n1Cc1ccccc1)c1ccccc1	u	n	n
CC(C)(C)OC(=O)N[C@@H](Cc1ccccc1)c1nnc(S(=O)(=O)Cc2ccccc2)o1	4.5µM	4.5µM	n
CCOC(=O)c1c(NC(=S)NC)sc2c1CC(C)(C)SC2	0.4µM	0.89µM	n
O=C(CCc1ccccc1)NC(=S)Nc1ccccc1Br	3.5µM	u	n
Cc1cc(C)cc(NC(=O)CCN2C(=O)c3ccccc3S2(=O)=O)c1	n	n	x
C[N+]1(C2CCC3CCCC2C3O)CCCCC1 (stereo unspecified)	n	n	n
CCC(C)c1ccccc1NC(=S)NC(=O)c1ccco1 (stereo unspecified)	3.5µM	3.2µM	x
COCc1cc(=O)n2[nH]cc(-c3ccccc3)c2n1	13µM	10µM	x
Cc1cc(C)cc(N(CC(=O)NCCSCc2ccccc2)S(C)(=O)=O)c1	n	n	n
SMILES	RORgamma inh	VP16 counter	KinaseGlo FLuc
Cc1ccc(-c2c(C(=O)N/N=C/c3ccncc3)nnn2-c2nonc2N)cc1	n	u	x
Cc1cn(C2CC3OCC(NC(=O)C4CCCN4C(=O)OC(C)(C)C)C3O2)c(=O)[nH]c1=O (stereo unspecified)	n	n	x
Cc1ccc(/C(N)=N/OC(=O)c2ccco2)cc1	u	u	n
CCCn1c(=O)c(C(=O)Nc2ccccc2C(=O)OC)c(O)c2ccccc21	n	n	n
CCOC(=O)c1cn[nH]c1NC(=S)Nc1ccc(OC)cc1	n	n	x
O=c1c(-c2n[nH]c(=S)o2)cccn1Cc1ccccc1	n	n	n
N#Cc1cc(Oc2cccc3cccnc23)c(-n2nnc3ccccc32)cc1C#N	u	6.31µM	x
Cn1c(=O)c2c(nc(Sc3ncccn3)n2Cc2ccccc2Cl)n(C)c1=O	n	n	n
CCN(CC)C(=O)Cn1cc(C(=O)C(=O)NCc2ccco2)c2ccccc21	n	n	n
Cc1ccc(-c2nnc(NC3CCCC3)s2)cc1	11µM	u	x
CC(C)Oc1ccc(C(=O)Nc2ccccc2N2CCOCC2)cc1	n	n	n
O=C(NC(=S)Nc1ccc(F)cc1)C1CCCCC1	8.9µM	10µM	x
Cc1ccc(C(=O)N/N=C/c2nc3ccccc3n2C)cc1	11µM	n	n
S=c1nn[nH]n1C12CC3CC(CC(C3)C1)C2	2.51µM	7.08µM	n
COc1cc(/C=C2/C(=O)c3cccc([N+](=O)[O-])c3C2=O)c(Br)cc1O	u	35µM	11µM
CC(=O)/C(=N\Nc1ccc(Cl)cc1Cl)Sc1nnc(-c2ccccc2)n1-c1ccccc1	n	n	n
C=CCOCC1CN2C(CCC(C)C2c2ccc(Br)cc2)C(=O)O1 (stereo unspecified)	n[10 µM]	n[10 µM]	x
COC(=O)[C@H](Cc1ccccc1)NC(=O)O[C@@H]1C(=O)c2cc(Br)ccc2O[C@H]1c1ccc2c(c1)OCO2	n	n	n
COc1ccc(C2C3C=CCC(c4cccc(/C=C/c5ccccc5)c4)C3C(=O)N2Cc2ccccc2)cc1Cl (stereo unspecified)	n	n	x
CCOc1ccc(NC(=O)CC(NCc2ccccn2)C(=O)O)cc1 (stereo unspecified)	n	n	x
O=C(/C=C/c1cccs1)c1ccc(N2CCOCC2)cc1	7.9µM	14µM	u
Cc1ccc(NC(=S)N/N=C/c2ccc([N+](=O)[O-])s2)cc1	7.1µM	16µM	n
CO[C@@H]1COC(=O)[C@H]2CCCN2C(=O)C/C=C\[C@@H](C)[C@H](OC)COC(=O)[C@H]2CCCN2C(=O)C/C=C\[C@H]1C	n[10 µM]	n[10 µM]	x
Cc1ccc(S(=O)(=O)n2nc(C)cc2C)cc1	n	n	n
O=C(Nc1ccc(S(=O)(=O)Nc2nccs2)cc1)/C(=C/c1ccccc1Cl)NC(=O)c1ccccc1	n	n	n
SMILES	RORgamma inh	VP16 counter	KinaseGlo FLuc
O=C(CSc1nnc(NC(=O)C2CC2)s1)Nc1ccccc1C(F)(F)F	n	n	x
COc1ccc(-c2cc(=O)c3cc(F)ccc3[nH]2)cc1	n	n	n
O=C(CNC(=O)C1COc2ccccc2O1)N/N=C/c1ccc(O)cc1O (stereo unspecified)	13µM	n	n
Cc1cn2c(=O)c3ccccc3nc2n2c(=O)c3ccccc3nc12	n	n	n
OCCOCCN1CCN(C(=S)Nc2ccccc2)CC1	n	n	n
Cc1ccccc1C(=O)Nc1nnc(SC(C)C)s1	2.5µM	n	n
O=C(O/N=C/c1ccc2c(c1)OCO2)c1ccccc1Cl	n	n	11µM
O=C(CCCn1nnnc1CN1CCOCC1)N1CCC(c2ccc(F)cc2)C1 (stereo unspecified)	n	n	x
O=C(/C=C/c1ccccc1)c1ccc2c(c1)OCCCCO2	u	u	n
CC(=O)Nc1nnc(Cc2c[nH]c3ccccc23)s1	n	n	x
Cc1cc(Nc2ccc(Br)cc2)nc(-c2ccccc2O)n1	u	n	x
CSCc1cc(N(C)c2ccccc2)nc(-c2ccccc2)n1	n	n	x
Cc1nc(-c2ccc(NC(=O)C(C)(C)C)cc2)c(-c2ccccc2)o1	n	n	x
O=C(NCCC(=O)N1CCCCC1)c1ccccc1Cl	n	n	x
CC(=O)/C(=N/Nc1ccc(C)cc1)Sc1nnc(CCc2ccccc2)n1-c1ccccc1	u	u	n
Fc1ccc(CNC(=S)Nc2ccc(Cl)cc2Cl)cc1	4µM	5.6µM	n
COc1cccc(NC(=S)N/N=C2\CC3CCC2(C)C3(C)C)c1 (stereo unspecified)	0.56µM	5µM	n
Cc1ccc(/C=N/NC(=O)CN2CCN(S(=O)(=O)c3ccc(Br)cc3)CC2)s1	u	u	n
O=C(CN1N=C(C(F)(F)F)CC1(O)c1ccc([N+](=O)[O-])cc1)c1ccccc1 (stereo unspecified)	n	n	n
COc1ccc(Cl)cc1NC(=O)CC1S/C(=N/N=C2CCCCCC2)NC1=O (stereo unspecified)	3.5µM	5µM	x
CCOC(=O)Cc1cc(=O)n2[nH]cc(-c3cccc(Br)c3)c2n1	13µM	u	n

High-throughput results: PubChem BioAssay, National Center for Advancing Translational Sciences (NCATS)
